How the values were obtained:
Assay in all cases: log2 ratio of Biotin-Ahx-Ub-VS probe labelling (compound/DMSO); higher = less target engagement, active = hit call of the paper (q ≤ 0.05, log2 ratio ≤ -1)
Settings in all cases: treatment time: 3 h
[1] = compound: ClCC(=O)NC(C1CCCC1)c1cccs1
How it was run: (§1)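 HEK293T lysate (495 µg per sample, in Tris/CHAPS/IGEPAL buffer with protease inhibitors) was exposed in triplicate to compound at 50 or 200 µM, or to DMSO, for 3 h, then to Biotin-Ahx-Ub-VS (0.5 µM final) for 1 h. The labelled DUBs were enriched on NeutrAvidin, digested with LysC and trypsin, and analysed by diaPASEF LC-MS/MS. Average base-two log ratios of compound over DMSO came from median-normalised label-free quantities by unpaired t-test. Only proteins with at least 2 unique peptides were used.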

[2] = compound: CCC1N(CCc2sccc12)C(=O)CCl
How it was run: as §1

[3] = compound: CN1c2ccccc2C(CS1(=O)=O)NC(=O)CCl
How it was run: as §1

[4] = compound: Cl.ClCC(=O)N1CCc2ncncc2C1
How it was run: as §1

[5] = compound: Cl.Cn1ncc2C(CCCc12)NC(=O)CCl
How it was run: as §1

[6] = compound: ClCC(=O)NC1CCOc2ccccc12
How it was run: as §1

[7] = compound: ClCC(=O)NC1CCCc2ccccc12
How it was run: (§2)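 In triplicate, 495 µg portions of HEK293T lysate in Tris/CHAPS/IGEPAL buffer with protease inhibitors received compound across a concentration series or vehicle for 3 h, followed by 1 h with 0.5 µM final Biotin-Ahx-Ub-VS. After NeutrAvidin enrichment and LysC/trypsin digestion, the labelled deubiquitinases were measured by diaPASEF LC-MS/MS and quantified label-free in Spectronaut with global-median normalisation. Each value is an average compound-to-vehicle ratio from an unpaired t-test, expressed as log2 and restricted to proteins having two or more unique peptides.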

[8] = compound: ClCC(=O)N[C@@H]1CCCc2ccccc12
How it was run: as §2

[9] = compound: ClCC(=O)N[C@H]1CCCc2ccccc12
How it was run: as §2

[10] = compound: CCC1N(CCc2cc(OC)c(Cl)cc12)C(=O)CCl
How it was run: as §1

[11] = compound: CCCC1N(CCc2cc(OC)c(OC)cc12)C(=O)CCl
How it was run: as §1

[12] = compound: CN(Cc1cccc(Br)c1)C(=O)CCl
How it was run: as §1

[13] = compound: CN(Cc1cccc(OCc2ccccc2C)c1)C(=O)CCl
How it was run: as §1

[14] = compound: CN(Cc1ccccc1)C(=O)CCl
How it was run: as §1

[15] = compound: COc1ccc(CN(C)C(=O)CCl)cc1
How it was run: as §1

[16] = compound: COc1cccc(CN(CCCc2ccccc2)C(=O)CCl)c1
How it was run: as §1

[17] = compound: ClCC(=O)N1CCc2cc(Cl)c(Cl)cc2C1
How it was run: as §1

[18] = compound: ClCC(=O)N1CCc2nc(ncc2C1)-c1ccccc1
How it was run: as §1

[19] = compound: ClCC(=O)N1CCc2nocc2C1
How it was run: as §1

[20] = compound: ClCC(=O)N1CCc2scc(Br)c2C1
How it was run: as §1

Measured: log2 ratio of Biotin-Ahx-Ub-VS probe labelling

USP54 (UniProt Q70EL1)
Sequence of UniProt Q70EL1 (Q70EL1 whole entry): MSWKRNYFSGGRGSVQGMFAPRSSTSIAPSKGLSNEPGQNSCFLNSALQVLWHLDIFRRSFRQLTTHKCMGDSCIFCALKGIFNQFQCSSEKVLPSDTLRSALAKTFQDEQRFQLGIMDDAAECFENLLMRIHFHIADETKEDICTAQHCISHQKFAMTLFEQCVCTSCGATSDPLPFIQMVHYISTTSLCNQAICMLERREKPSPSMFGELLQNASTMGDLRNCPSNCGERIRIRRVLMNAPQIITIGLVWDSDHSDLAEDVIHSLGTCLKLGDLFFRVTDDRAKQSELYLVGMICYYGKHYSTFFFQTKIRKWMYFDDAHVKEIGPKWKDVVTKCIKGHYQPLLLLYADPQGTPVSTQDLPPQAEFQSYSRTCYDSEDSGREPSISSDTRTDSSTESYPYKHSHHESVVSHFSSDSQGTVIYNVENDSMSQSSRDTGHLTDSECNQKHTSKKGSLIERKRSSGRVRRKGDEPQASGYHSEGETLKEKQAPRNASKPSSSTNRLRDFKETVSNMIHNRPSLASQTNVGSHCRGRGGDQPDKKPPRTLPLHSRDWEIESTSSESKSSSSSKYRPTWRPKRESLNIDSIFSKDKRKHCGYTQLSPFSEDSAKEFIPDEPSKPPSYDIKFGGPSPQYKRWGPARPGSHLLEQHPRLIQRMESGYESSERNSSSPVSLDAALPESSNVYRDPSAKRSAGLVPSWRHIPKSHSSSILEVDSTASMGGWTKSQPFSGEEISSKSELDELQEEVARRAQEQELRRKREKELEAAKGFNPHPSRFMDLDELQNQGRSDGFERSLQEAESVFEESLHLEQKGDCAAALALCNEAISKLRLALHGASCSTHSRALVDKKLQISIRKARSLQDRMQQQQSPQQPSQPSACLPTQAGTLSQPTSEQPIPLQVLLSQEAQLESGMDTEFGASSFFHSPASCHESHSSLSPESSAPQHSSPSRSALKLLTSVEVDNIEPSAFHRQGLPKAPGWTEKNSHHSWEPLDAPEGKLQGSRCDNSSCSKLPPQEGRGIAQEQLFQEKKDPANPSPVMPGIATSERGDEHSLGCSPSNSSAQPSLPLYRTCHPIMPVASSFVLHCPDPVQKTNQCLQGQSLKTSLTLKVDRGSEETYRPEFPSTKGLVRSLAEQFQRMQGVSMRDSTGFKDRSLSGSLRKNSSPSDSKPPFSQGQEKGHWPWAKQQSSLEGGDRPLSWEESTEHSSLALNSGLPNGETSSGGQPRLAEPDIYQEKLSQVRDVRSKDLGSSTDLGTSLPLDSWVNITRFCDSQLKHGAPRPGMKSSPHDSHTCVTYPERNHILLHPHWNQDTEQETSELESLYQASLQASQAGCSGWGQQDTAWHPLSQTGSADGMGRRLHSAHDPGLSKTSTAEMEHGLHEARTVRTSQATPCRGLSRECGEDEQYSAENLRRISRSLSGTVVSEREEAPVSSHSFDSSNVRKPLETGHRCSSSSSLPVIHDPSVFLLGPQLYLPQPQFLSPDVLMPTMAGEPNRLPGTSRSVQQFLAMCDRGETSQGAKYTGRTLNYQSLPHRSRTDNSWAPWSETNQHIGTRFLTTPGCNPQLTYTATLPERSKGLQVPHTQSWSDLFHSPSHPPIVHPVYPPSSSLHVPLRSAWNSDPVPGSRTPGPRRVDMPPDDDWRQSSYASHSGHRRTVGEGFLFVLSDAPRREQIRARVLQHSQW
inactive: [1]; compound concentration: 200uM 0.198

EIF3H (UniProt O15372)
Sequence of UniProt O15372 (O15372 whole entry): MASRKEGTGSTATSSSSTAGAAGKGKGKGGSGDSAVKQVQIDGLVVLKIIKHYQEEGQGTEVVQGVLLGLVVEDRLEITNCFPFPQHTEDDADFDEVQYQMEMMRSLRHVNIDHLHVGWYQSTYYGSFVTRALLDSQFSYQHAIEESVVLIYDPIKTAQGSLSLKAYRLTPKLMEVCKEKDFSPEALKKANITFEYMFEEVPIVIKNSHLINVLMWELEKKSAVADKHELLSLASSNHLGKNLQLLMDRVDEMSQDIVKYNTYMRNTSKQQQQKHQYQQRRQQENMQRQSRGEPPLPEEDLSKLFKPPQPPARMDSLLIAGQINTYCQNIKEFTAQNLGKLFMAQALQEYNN
inactive: [2]; compound concentration: 50uM 4e-05 | [2]; compound concentration: 200uM -0.0195 | [3]; compound concentration: 50uM 0.0525 | [3]; compound concentration: 200uM 0.0675 | [4]; compound concentration: 50uM -0.0138 | [4]; compound concentration: 200uM -0.124 | [5]; compound concentration: 50uM -0.0892 | [5]; compound concentration: 200uM -0.0788 | [6]; compound concentration: 50uM 0.0209 | [6]; compound concentration: 200uM -0.0491 | [7]; compound concentration: 0.78uM -0.172 | [7]; compound concentration: 1.56uM 0.005 | [7]; compound concentration: 3.13uM 0.0821 | [7]; compound concentration: 6.25uM -0.12 | [7]; compound concentration: 12.5uM -0.146 | [7]; compound concentration: 25uM -0.153 | [7]; compound concentration: 50uM 0.125 | [7]; compound concentration: 100uM 0.0329 | [7]; compound concentration: 200uM -0.275 | [8]; compound concentration: 0.78uM -0.105 | [8]; compound concentration: 1.56uM 0.0364 | [8]; compound concentration: 3.13uM -0.02 | [8]; compound concentration: 6.25uM 0.0572 | [8]; compound concentration: 12.5uM 0.182 | [8]; compound concentration: 25uM -0.109 | [8]; compound concentration: 50uM 0.0801 | [8]; compound concentration: 100uM 0.0419 | [8]; compound concentration: 200uM 0.454 | [9]; compound concentration: 0.78uM 0.0712 | [9]; compound concentration: 1.56uM -0.0618 | [9]; compound concentration: 3.13uM -0.213 | [9]; compound concentration: 6.25uM 0.288 | [9]; compound concentration: 12.5uM 0.201 | [9]; compound concentration: 25uM 0.184 | [9]; compound concentration: 50uM 0.306 | [9]; compound concentration: 100uM -0.0743 | [9]; compound concentration: 200uM 0.179 | [10]; compound concentration: 50uM -0.165 | [10]; compound concentration: 200uM -0.139 | [11]; compound concentration: 50uM 0.00258 | [11]; compound concentration: 200uM 0.0942 | [12]; compound concentration: 50uM -0.0499 | [12]; compound concentration: 200uM -0.495 | [13]; compound concentration: 50uM -0.0626 | [13]; compound concentration: 200uM -0.0695 | [14]; compound concentration: 50uM -0.0247 | [14]; compound concentration: 200uM -0.0426 | [15]; compound concentration: 50uM -0.128 | [15]; compound concentration: 200uM 0.0275 | [16]; compound concentration: 50uM 0.0566 | [16]; compound concentration: 200uM 0.0114 | [17]; compound concentration: 50uM -0.344 | [17]; compound concentration: 200uM 0.309 | [18]; compound concentration: 50uM -0.162 | [18]; compound concentration: 200uM 0.025 | [19]; compound concentration: 50uM 0.0895 | [19]; compound concentration: 200uM -0.349 | [20]; compound concentration: 50uM -0.0247 | [20]; compound concentration: 200uM 0.0406 | [1]; compound concentration: 50uM -0.136 | [1]; compound concentration: 200uM 0.0107

UCHL5 (UniProt Q9Y5K5)
Sequence of UniProt Q9Y5K5 (Q9Y5K5 whole entry): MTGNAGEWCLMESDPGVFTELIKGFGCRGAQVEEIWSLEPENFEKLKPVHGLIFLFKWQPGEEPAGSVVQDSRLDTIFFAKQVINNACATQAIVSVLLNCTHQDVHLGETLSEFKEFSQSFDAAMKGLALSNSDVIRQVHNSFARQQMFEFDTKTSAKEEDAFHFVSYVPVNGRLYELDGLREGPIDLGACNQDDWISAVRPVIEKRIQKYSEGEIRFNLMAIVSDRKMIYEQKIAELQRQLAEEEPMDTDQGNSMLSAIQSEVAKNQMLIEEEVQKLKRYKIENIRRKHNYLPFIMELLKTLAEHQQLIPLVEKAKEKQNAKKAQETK
active: [13]; compound concentration: 200uM -1.33 | [16]; compound concentration: 200uM -1.17 | [17]; compound concentration: 200uM -1.36
inactive: [2]; compound concentration: 50uM -0.261 | [2]; compound concentration: 200uM -0.413 | [3]; compound concentration: 50uM -0.312 | [3]; compound concentration: 200uM -0.412 | [4]; compound concentration: 50uM -0.053 | [4]; compound concentration: 200uM -0.389 | [5]; compound concentration: 50uM 0.0591 | [5]; compound concentration: 200uM -0.0343 | [6]; compound concentration: 50uM -0.0586 | [6]; compound concentration: 200uM -0.0877 | [7]; compound concentration: 0.78uM -0.151 | [7]; compound concentration: 1.56uM -0.0693 | [7]; compound concentration: 3.13uM -0.187 | [7]; compound concentration: 6.25uM -0.075 | [7]; compound concentration: 12.5uM -0.156 | [7]; compound concentration: 25uM -0.346 | [7]; compound concentration: 50uM -0.111 | [7]; compound concentration: 100uM -0.166 | [7]; compound concentration: 200uM -0.211 | [8]; compound concentration: 0.78uM -0.425 | [8]; compound concentration: 1.56uM -0.183 | [8]; compound concentration: 3.13uM -0.22 | [8]; compound concentration: 6.25uM -0.255 | [8]; compound concentration: 12.5uM -0.281 | [8]; compound concentration: 25uM -0.176 | [8]; compound concentration: 50uM -0.209 | [8]; compound concentration: 100uM -0.17 | [8]; compound concentration: 200uM -0.35 | [9]; compound concentration: 0.78uM -0.162 | [9]; compound concentration: 1.56uM -0.217 | [9]; compound concentration: 3.13uM -0.188 | [9]; compound concentration: 6.25uM 0.0176 | [9]; compound concentration: 12.5uM -0.23 | [9]; compound concentration: 25uM -0.161 | [9]; compound concentration: 50uM -0.0913 | [9]; compound concentration: 100uM -0.178 | [9]; compound concentration: 200uM -0.266 | [10]; compound concentration: 50uM -0.0479 | [10]; compound concentration: 200uM -0.725 | [11]; compound concentration: 50uM -0.464 | [11]; compound concentration: 200uM -0.644 | [12]; compound concentration: 50uM -0.213 | [12]; compound concentration: 200uM -0.442 | [13]; compound concentration: 50uM -0.735 | [14]; compound concentration: 50uM -0.356 | [14]; compound concentration: 200uM -0.432 | [15]; compound concentration: 50uM -0.288 | [15]; compound concentration: 200uM -0.317 | [16]; compound concentration: 50uM -0.37 | [17]; compound concentration: 50uM -0.0548 | [18]; compound concentration: 50uM 0.0333 | [18]; compound concentration: 200uM -0.459 | [19]; compound concentration: 50uM -0.287 | [19]; compound concentration: 200uM -0.349 | [20]; compound concentration: 50uM -0.0669 | [20]; compound concentration: 200uM -0.74 | [1]; compound concentration: 50uM -0.0991 | [1]; compound concentration: 200uM -0.214
